This is a sample that favours compounds with a hit; in the whole collection about 2.7% have one here.
Tau FP inhib = tau fibrillization inhibition (FP). K18 P301L tau heparin fibrillization, Alexa594 FP, 6 h. Potency, µM (highest dose often 57.7 µM), for the others: at the highest dose activity, negative = inhibition, actives largely listed as inhibitors. P10636. 280,000 tested, 0.39% active. AID 1468; further: potency means the concentration at half of the fitted maximal effect; nearly all actives have a fitted effect of over 55% in size
Target sequence (P10636 561-689 P618L limits assumed): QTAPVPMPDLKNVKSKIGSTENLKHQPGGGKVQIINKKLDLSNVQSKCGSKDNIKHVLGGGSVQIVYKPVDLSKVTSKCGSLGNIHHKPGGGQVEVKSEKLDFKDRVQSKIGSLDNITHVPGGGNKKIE
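Human tau K18 […] P301L fragment, 15 uM unlabeled plus 0.24 uM Alexa 594-labeled tau (final), with compound and 20 uM heparin in 100 mM sodium acetate pH 7; 6 hr at 37 C, then Alexa 594 FP read.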
Tau fluor counter = counter-screen for tau fibril formation inhibitors; tau K18 P301L Alexa594 fluorescence, heparin fibrillization; Potency, µM (series often up to 57.7 µM), without a hit: at the top dose activity change, negative = decrease; 280,000 tested, 0.93% active; further: potency means the concentration at half of the fitted maximal effect; nearly all actives have a fitted effect of over 55% in size
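Human tau K18 P301L (15 uM unlabeled, 0.24 uM Alexa 594-labeled) in 100 mM sodium acetate pH 7 with 20 uM heparin, 6 hr at 37 C. ThT 30 uM added, 1 hr ambient; Alexa 594 FP and total fluorescence read at 555/632 nm.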
FBPA coupling cs = counter-screen for Giardia aldolase inhibitors: coupling enzyme system; coupling enzyme system counterscreen, AmpLite Red fluorescence; activity change, negative = inhibition, % at 58.2 µM, hits read low; 290,000 tested, 0.67% active; AID 2472; in the data active means activity change below about -30%
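Activity here indicates interference with the coupling reaction, not aldolase inhibition. Compounds at 57.5 uM final met coupling enzymes for 10 min at RT; substrate and AmpLite Red detection followed, with a 525/598 nm fluorescence read after 20 min.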
Tau ThT inhib = blocks human tau fibril formation measured by thioflavin T; recombinant tau K18 P301L, heparin-induced fibrillization, ThT fluorescence; P10636; AID 1460; 270,000 tested, 2.1% active; Potency, µM (doses to about 57.4 µM), without a hit: at the highest dose activity, negative = inhibition, usual class: inhibitors; further: potency means the concentration at half of the fitted maximal effect; nearly all actives have a fitted effect of over 55% in size
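Using a mix of unlabeled (15 uM) and Alexa 594-labeled (0.24 uM) tau K18 P301L, heparin-triggered fibrillization over 6 hr at 37 C was scored by ThT fluorescence.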
Numbers without * were called inactive; ? = inconclusive; . = not tested or not shown; [ ] = remark or other dose. Unless noted, the call rests on the fitted dose curve; in most records, active means well fitted curve in the direction sought with a large enough effect; inconclusive means small, poorly fitted or top-dose-only effect, or another doubt; inactive means no such curve, though single readings can be large; an effect the other way counts as inactive or inconclusive. On the % scale 0 is the no-effect control and ±100 the full control effect.

SMILES | Tau FP inhib | Tau fluor counter | FBPA coupling cs | Tau ThT inhib
Cc1cc(C)cc(NC(=O)CSc2nc(=O)n(Cc3ccccn3)c3c2CCC3)c1 | -10% | -12% | . | -15%
CN=c1scc(-c2ccc(OC)cc2)n1/N=C(\C)c1cccnc1 | 1% | ? | 1 | 11µM*
CCOC(=O)c1ccccc1NC(=O)CSc1nccn1Cc1ccco1 | 8% | -9% | . | -6%
CN1C(=O)/C(=C/c2ccc(O)c([N+](=O)[O-])c2)N(C)C1=S | 1% | -19% | 10 | 4.5µM*
COc1ccc(-c2[nH]nc3c2C(c2ccoc2)C(C#N)=C(N)O3)cc1 (stereo not drawn) | 0% | -20% | 0 | ?
COC(=O)C1=C(C)N(Cc2ccc(OC)cc2)C(=O)/C1=C\c1ccco1 | -6% | ? | 2 | 25µM*
COc1ccc(N=Cc2oc3ccc4ccccc4c3c2O)cc1 | 12% | -20% | -2 | ?
COc1ccccc1NCC(=O)N/N=C/C=C/c1ccccc1 | 4% | ? | -5 | 14µM*
Cc1ccc(S(=O)(=O)c2nnn3c2nc(N2CCN(c4ccccc4F)CC2)c2ccccc23)cc1C | -1% | 5% | . | 5%
O=C(/C=C/c1cccs1)Nc1sc2c(c1C(=O)O)CCCC2 | . | . | -11 | .
Cc1nn(-c2ccccc2)c2c1C(c1ccc(Br)s1)C(C#N)=C(N)O2 (stereo not drawn) | 0% | ? | -3 | ?
CCOc1ccc(NC(=O)C(C)Sc2nnc3cc(C)c4ccccc4n23)cc1 (stereo not drawn) | 12% | -9% | . | -13%
C=CCn1c(O)c(C2=c3ccccc3=NC2=O)sc1=Nc1ccc(O)cc1 | ? | 13µM*[quencher] | 2 | 13µM*
O=C(O)CCN1C(=O)/C(=C\c2cccc(OCC(=O)Nc3ccc(Cl)cc3)c2)SC1=S | -4% | -16% | 13 | 13µM*
Oc1cccc2c(NC(=S)Nc3ccc(OC(F)F)cc3)cccc12 | ? | 16µM*[quencher] | -48* | 11µM*
O=C(Cn1c(=O)n(-c2ccccc2)c(=O)c2c3c(sc21)CCCC3)Nc1ccc(F)cc1F | -16% | -7% | . | 16%
O=C(Cc1cccs1)N1CCN(c2ccc([N+](=O)[O-])cc2)CC1 | -2% | -17% | 4 | 3.5µM*
O=C(c1ccccc1)c1c2c(cc3sc4ccccc4[n+]13)-c1cccc3cccc-2c13 | ? | ? | 0 | 6.3µM*
CN(C)c1ccc(C(CNC(=O)c2ccccc2Br)c2c[nH]c3ccccc23)cc1 (stereo not drawn) | ? | ? | 1 | ?
COc1ccc(CCNC(=O)c2cn(C)c3ccc(S(=O)(=O)N(C)C)cc3c2=O)cc1OC | -12% | -12% | . | -3%
Nc1ccc2nc(-c3ccc(Cl)cc3)[nH]c2c1 | 7% | 25µM*[quencher] | -6 | 14µM*
O=c1c2c(-c3ccccc3)csc2ncn1/N=C/c1cccc([N+](=O)[O-])c1O | -3% | -11% | 2 | 14µM*
Cc1ccc(C(=O)c2c(C)oc3c2C(=O)C(=O)c2ccccc2-3)cc1 | ? | -27% | -79* | 3.5µM*
COc1ccc(N=CC2=C(O)c3ccccc3C2=O)cc1 | -8% | -14% | -1 | 2.2µM*
COc1ccc2oc(/C=C/N(C)C)c(C(=O)c3ccc(Cl)cc3)c2c1 | -14% | -12% | -5 | -9%
SMILES | Tau FP inhib | Tau fluor counter | FBPA coupling cs | Tau ThT inhib
Cc1ccc(C(=O)c2coc3c2C(=O)C(=O)c2ccccc2-3)cc1 | ? | ? | -79* | 2.2µM*
CCOC(=O)NNc1ccc2nonc2c1[N+](=O)[O-] | ? | -29% | -44* | 13µM*
COc1ccc(N2CCN(c3ccc(C(N)=O)cc3[N+](=O)[O-])CC2)cc1 | 1% | ? | 0 | 4.5µM*
N=C1/C(=C\c2ccc(SCc3ccccc3)o2)C(=O)N=C2SC=NN12 | ? | -19% | 3 | 8.9µM*
O=C(NCc1nc(-c2ccc(C(F)(F)F)cc2)no1)Nc1cc(Cl)cc(Cl)c1 | 16µM* | ? | -5 | .
CCc1ccc(O)c(N=Cc2ccccc2O)c1 | -6% | -22% | 0 | ?
COc1cc2ccccc2cc1C(=O)Nc1ccc(Cl)c(-c2nc3ccccc3o2)c1 | ? | -19% | . | -11%
CC1CCN(C2=C(NS(=O)(=O)c3ccc(Br)cc3)C(=O)c3ccccc3C2=O)CC1 | . | . | -17 | .
CN1CCc2nc(SCC(=O)Nc3ccc(F)cc3)c(C#N)cc2C1 | -2% | ? | -8 | 14µM*

Bioassay records deposited in PubChem BioAssay by National Center for Advancing Translational Sciences (NCATS).
